Experimental data reported in PubChem BioAssay (NCI).
This is part of a sample that, as a whole, favours compounds with a hit. Of some 83,000 tested, about 20% had one in any assay.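 The test compound was applied at a single concentration to cells in 96-well plates for 48 hours, and percent growth was recorded.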 The source made the active and inactive calls. Rule for the calls: active = growth percent below 10; inactive = the rest.

What was measured:
Assay in all cases: NCI-60 one-dose screen, 48 h (100 = growth as untreated, 0 = no growth, -100 = all killed)
Conditions in all cases: 10 µM unless noted
NCI-H23 lung = system: NCI-H23 lung
NCI-H226 lung = system: NCI-H226 lung
NCI-H322M lung = system: NCI-H322M lung
HOP-62 NSCLC = system: HOP-62 NSCLC
NCI-H460 lung = system: NCI-H460 lung
HOP-92 NSCLC = system: HOP-92 NSCLC
NCI-H522 lung = system: NCI-H522 lung
A549/ATCC NSCLC = system: A549/ATCC NSCLC
786-0 renal = system: 786-0 renal
COLO 205 colon = system: COLO 205 colon

Measured: growth

Cc1[nH]c2ccc(F)cc2c1CCNC(=O)C1CCN(C(=O)c2ccc(-c3ccccc3)cc2)CC1
inactive: NCI-H23 lung 45.5% | NCI-H226 lung 57.3% | NCI-H322M lung 87% | HOP-62 NSCLC 64.4% | NCI-H460 lung 51% | HOP-92 NSCLC 70.6% | NCI-H522 lung 41.6% | A549/ATCC NSCLC 39.1% | 786-0 renal 63.3% | COLO 205 colon 36.7%

CCC(CC(C)C)Nc1ccc(NC(CC)CC(C)C)cc1 (stereo not given)
inactive: NCI-H23 lung 77.7% | NCI-H226 lung 76.5% | NCI-H322M lung 107% | HOP-62 NSCLC 105% | NCI-H460 lung 94.5% | NCI-H522 lung 14.6% | A549/ATCC NSCLC 89.2% | 786-0 renal 93.1% | COLO 205 colon 76.9%
active: HOP-92 NSCLC -13.1%

Cc1cccc(NC(=O)CCc2ccc(N3C(N)=NC(N)=NC3(C)C)cc2)c1
inactive: NCI-H23 lung 30.6% | NCI-H226 lung 100% | NCI-H322M lung 42.7% | HOP-62 NSCLC 24% | NCI-H460 lung 19.8% | HOP-92 NSCLC 32.5% | A549/ATCC NSCLC 11.8% | COLO 205 colon 73.6%
active: NCI-H522 lung 0.83% | 786-0 renal -7.98%

COc1ccc(-c2nnc(SCC(=O)Nc3ccc(C(=O)/C=C/c4ccc(Cl)cc4)cc3)o2)cc1OC
inactive: NCI-H23 lung 79% | NCI-H226 lung 85.7% | NCI-H322M lung 87.4% | HOP-62 NSCLC 71.8% | NCI-H460 lung 70% | HOP-92 NSCLC 29.7% | NCI-H522 lung 16.7% | A549/ATCC NSCLC 90.7% | 786-0 renal 70.8% | COLO 205 colon 116%

COc1ccc(Cn2cc3c(c2-c2cc(OC)c(OC)c(OC)c2)CCc2c(CO)noc2-3)cc1
active: NCI-H460 lung 4.62% | NCI-H522 lung 9.75% | COLO 205 colon -23.6%
inactive: NCI-H23 lung 38.3% | NCI-H226 lung 47.7% | NCI-H322M lung 39.7% | HOP-62 NSCLC 35.2% | HOP-92 NSCLC 57% | A549/ATCC NSCLC 32.5% | 786-0 renal 45%

O=C(C[n+]1ccccc1Cl)c1ccc2c(c1)CCCC2
inactive: NCI-H23 lung 92% | NCI-H226 lung 112% | NCI-H322M lung 106% | HOP-62 NSCLC 90.6% | NCI-H460 lung 107% | HOP-92 NSCLC 95.1% | NCI-H522 lung 87.4% | A549/ATCC NSCLC 85.6% | 786-0 renal 75.5% | COLO 205 colon 56.3%

COc1cc(/C=C/C(=O)c2c(C)[n+]([O-])c3ccccc3[n+]2[O-])ccc1O
inactive: NCI-H23 lung 95.5% | NCI-H226 lung 98.5% | NCI-H322M lung 99.4% | HOP-62 NSCLC 125% | NCI-H460 lung 91.4% | HOP-92 NSCLC 42.2% | NCI-H522 lung 71% | A549/ATCC NSCLC 103% | 786-0 renal 62.4% | COLO 205 colon 121%

COc1cc(CN(c2ccc(Cl)cc2)C2OC(=O)c3ccccc32)cc(OC)c1OC (stereo not given)
inactive: NCI-H23 lung 77.2% | NCI-H226 lung 78.9% | NCI-H322M lung 88.8% | HOP-62 NSCLC 44.8% | NCI-H460 lung 57.4% | HOP-92 NSCLC 69.1% | NCI-H522 lung 35% | A549/ATCC NSCLC 39.7% | 786-0 renal 71% | COLO 205 colon 61.9%

O=C(NNC(=O)c1ccc([N+](=O)[O-])cc1)c1ccc([N+](=O)[O-])cc1
inactive: NCI-H23 lung 94.8% | NCI-H226 lung 99.3% | NCI-H322M lung 120% | HOP-62 NSCLC 90.8% | NCI-H460 lung 105% | HOP-92 NSCLC 106% | NCI-H522 lung 84% | A549/ATCC NSCLC 99.3% | 786-0 renal 95% | COLO 205 colon 115%

CCCOC(=O)c1ccc([N+](=O)[O-])o1
inactive: NCI-H23 lung 108% | NCI-H226 lung 109% | NCI-H322M lung 108% | HOP-62 NSCLC 114% | NCI-H460 lung 91.4% | HOP-92 NSCLC 109% | NCI-H522 lung 85.4% | A549/ATCC NSCLC 101% | 786-0 renal 108% | COLO 205 colon 120%

C=CC(=O)NC(=O)Nc1ccccc1Cl
inactive: NCI-H23 lung 103% | NCI-H226 lung 94.2% | NCI-H322M lung 90.2% | HOP-62 NSCLC 89.8% | NCI-H460 lung 102% | HOP-92 NSCLC 86.2% | A549/ATCC NSCLC 75.4% | 786-0 renal 74.3% | COLO 205 colon 88.9%
active: NCI-H522 lung 6.09%

COC(=O)/C=C/C(=O)c1cc(C)cc(C)c1O
inactive: NCI-H23 lung 97.5% | NCI-H226 lung 102% | NCI-H322M lung 101% | HOP-62 NSCLC 96.6% | NCI-H460 lung 111% | HOP-92 NSCLC 113% | NCI-H522 lung 92.9% | A549/ATCC NSCLC 98.6% | 786-0 renal 100% | COLO 205 colon 108%

O=C(NC(=S)Nc1ccc(Cl)cc1)c1ccccc1
inactive: NCI-H23 lung 98.4% | NCI-H226 lung 108% | NCI-H322M lung 107% | HOP-62 NSCLC 96.6% | NCI-H460 lung 105% | HOP-92 NSCLC 85.8% | NCI-H522 lung 53% | A549/ATCC NSCLC 85.1% | 786-0 renal 90.9% | COLO 205 colon 132%

COc1cc(-c2nc3ccccc3s2)ccc1OCc1nc2n(n1)S(=O)(=O)c1ccccc1N2C
active: HOP-92 NSCLC 1.17%
inactive: NCI-H23 lung 92.7% | NCI-H226 lung 101% | NCI-H322M lung 68.9% | HOP-62 NSCLC 46.1% | NCI-H460 lung 101% | NCI-H522 lung 60.7% | A549/ATCC NSCLC 91.1% | 786-0 renal 62.1% | COLO 205 colon 102%

Cc1ccc(=O)n(-c2ccc(Br)cc2F)c1
inactive: NCI-H23 lung 98.4% | NCI-H226 lung 85.4% | NCI-H322M lung 102% | HOP-62 NSCLC 94% | NCI-H460 lung 110% | HOP-92 NSCLC 77.3% | NCI-H522 lung 104% | A549/ATCC NSCLC 98.7% | 786-0 renal 99.5% | COLO 205 colon 110%

Cn1c(I)c(C#C[Si](C)(C)C)c(=O)[nH]c1=O
active: HOP-92 NSCLC -82.8% | NCI-H522 lung -58.7% | 786-0 renal -10.8% | COLO 205 colon -59%
inactive: NCI-H23 lung 17.9% | NCI-H226 lung 78.9% | NCI-H322M lung 115% | HOP-62 NSCLC 76.4% | NCI-H460 lung 104% | A549/ATCC NSCLC 86.3%

Cc1nssc1=S
inactive: NCI-H23 lung 91.5% | NCI-H226 lung 99.6% | NCI-H322M lung 85.2% | HOP-62 NSCLC 107% | NCI-H460 lung 109% | HOP-92 NSCLC 59.9% | NCI-H522 lung 82.6% | A549/ATCC NSCLC 111% | 786-0 renal 95.3% | COLO 205 colon 91.2%

CC(CN(C)C)CN1c2ccccc2CCc2ccccc21 (stereo not given)
inactive: NCI-H23 lung 83.3% | NCI-H226 lung 100% | NCI-H322M lung 77.1% | HOP-62 NSCLC 96.4% | NCI-H460 lung 103% | HOP-92 NSCLC 38.9% | NCI-H522 lung 80.2% | A549/ATCC NSCLC 94.4% | 786-0 renal 64.3% | COLO 205 colon 46.1%

Nc1ncnc2c1c(C(F)(F)F)cn2[C@@H]1O[C@H](CO)[C@@H](O)[C@H]1O
active: NCI-H23 lung 2.27% | NCI-H226 lung -13.8% | HOP-62 NSCLC -4.3% | NCI-H460 lung 7.65% | HOP-92 NSCLC -12.8% | NCI-H522 lung -14.1% | COLO 205 colon -42.1%
inactive: NCI-H322M lung 19.5% | A549/ATCC NSCLC 10.5% | 786-0 renal 13.5%

CC[C@H]1[C@@H]2C=C[C@@H]3[C@H]4C/C=C\C(=O)NCCC[C@@H]5NC(=O)/C(=C(O)/C=C/[C@@H]4C[C@@H]3[C@H]2C[C@H]1C)C5=O
active: NCI-H226 lung 1.14% | HOP-62 NSCLC -49.9% | NCI-H460 lung -51.2% | HOP-92 NSCLC -20.4% | 786-0 renal -80.9%
inactive: NCI-H23 lung 51% | NCI-H322M lung 35.7% | NCI-H522 lung 67.7% | A549/ATCC NSCLC 36.8% | COLO 205 colon 66%

Nc1nc(Cl)cc(NCc2ccc(CNc3cc(Cl)nc(N)n3)cc2)n1
inactive: NCI-H23 lung 75.7% | NCI-H226 lung 70.8% | NCI-H322M lung 102% | HOP-62 NSCLC 48.8% | NCI-H460 lung 115% | HOP-92 NSCLC 92.9% | NCI-H522 lung 49.8% | A549/ATCC NSCLC 87.2% | 786-0 renal 101% | COLO 205 colon 103%

CCC1CN2C(=N1)c1ccccc1-c1cc(Cl)ccc12 (stereo not given)
active: NCI-H226 lung -40.2% | HOP-62 NSCLC 5.88% | NCI-H460 lung -18.9% | HOP-92 NSCLC -12.2% | NCI-H522 lung -28.5% | A549/ATCC NSCLC -21.7% | 786-0 renal -35.4%
inactive: NCI-H23 lung 23.4% | NCI-H322M lung 28.3% | COLO 205 colon 18.4%

O=[N+]([O-])c1cccc(C2c3ccccc3Oc3ccccc32)c1
inactive: NCI-H23 lung 94.6% | NCI-H226 lung 84.1% | NCI-H322M lung 83.6% | HOP-62 NSCLC 85.4% | NCI-H460 lung 88.1% | HOP-92 NSCLC 81% | NCI-H522 lung 80.8% | A549/ATCC NSCLC 87.4% | 786-0 renal 99.9% | COLO 205 colon 90.3%

NC(N)=N/N=C/c1ccc([N+](=O)[O-])cc1
inactive: NCI-H23 lung 91.4% | NCI-H226 lung 101% | NCI-H322M lung 93.5% | HOP-62 NSCLC 104% | NCI-H460 lung 104% | HOP-92 NSCLC 104% | NCI-H522 lung 107% | A549/ATCC NSCLC 109% | 786-0 renal 103% | COLO 205 colon 113%

COc1ccc(Cl)cc1NC(=O)c1cc2c(n1C)-c1nc(NC(=O)C(C)(C)C)sc1CC2
inactive: NCI-H23 lung 87.8% | NCI-H226 lung 89.6% | NCI-H322M lung 91.3% | HOP-62 NSCLC 76.4% | NCI-H460 lung 98.1% | HOP-92 NSCLC 67.9% | NCI-H522 lung 69% | A549/ATCC NSCLC 77.2% | 786-0 renal 94.7% | COLO 205 colon 97.7%

OCc1cn(-c2ccc(Cl)cc2)nc1-c1ccc(O)cc1
inactive: NCI-H23 lung 96.7% | NCI-H226 lung 96.9% | NCI-H322M lung 85.8% | HOP-62 NSCLC 81.9% | NCI-H460 lung 106% | HOP-92 NSCLC 136% | NCI-H522 lung 71.2% | A549/ATCC NSCLC 90.1% | 786-0 renal 93.4% | COLO 205 colon 115%

COc1ccc(C2=NN(C(=O)COc3ccc(Cl)cc3)C(O)(c3cc(F)c(Cl)cc3Cl)C2)cc1 (stereo not given)
inactive: NCI-H23 lung 96.3% | NCI-H226 lung 109% | NCI-H322M lung 83.4% | HOP-62 NSCLC 61.8% | NCI-H460 lung 109% | HOP-92 NSCLC 39.4% | NCI-H522 lung 79.5% | A549/ATCC NSCLC 96.4% | 786-0 renal 82% | COLO 205 colon 101%
